An excerpt weighted towards active compounds, which were near 3.9% of everything screened.
PHOSPHO1 inh – PubChem AID 1565; Phosphoethanolamine/phosphocholine phosphatase (Homo sapiens), Q8TCT1; recombinant PHOSPHO1, absorbance phosphatase assay; inhibition, % at 13.3 µM; 1.1% of 290,000 active; in the data active = inhibition above about 60%
Target sequence (Q8TCT1 whole entry, looked up): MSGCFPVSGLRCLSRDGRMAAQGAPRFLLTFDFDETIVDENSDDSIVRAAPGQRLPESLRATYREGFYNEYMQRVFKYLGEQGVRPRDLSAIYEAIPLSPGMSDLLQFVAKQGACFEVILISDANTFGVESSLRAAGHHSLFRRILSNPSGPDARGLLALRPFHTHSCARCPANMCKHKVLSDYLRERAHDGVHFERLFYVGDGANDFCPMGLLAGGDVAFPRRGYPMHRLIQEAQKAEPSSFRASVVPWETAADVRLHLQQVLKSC
Platelet DG rel – inhibitors of platelet dense granule secretion, primary screen, cell-based, MLPCN, human platelets; human platelet-rich plasma, SFLLRN dense granule ATP release, luminescence; inhibition, %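 (compounds screened at 7.5 µM in platelet-rich plasma)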; 0.22% of 300,000 active; AID 1663, 2009;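 active = mean replicate score, as percent of positive control, at or above 50; inconclusive = mean below 50 but at least one replicate at or above 50; inactive = mean and every replicate below 50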
WT yeast gro inh – growth inhibition of WT strain, primary screen, mitochondrial fusion inhibitor project, WT and mutant strains, chemical genetic; inhibition, % at 10 µM; AID 1362, 2008; mitochondrial fusion phenotypic screen; 2.1% of 190,000 active; in the data active = inhibition above about 58%; tested in S. cerevisiae
TPT1 inhibitor – Candida albicans TPT1 enzyme inhibitors, primary screen, biochemical, fluorescence polarization; recombinant caTPT1, FP RNA substrate dephosphorylation; inhibition, % at 5 µM; 0.81% of 300,000 active;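 active = inhibition above the mean of all tested compounds plus 3 SD, set per screening campaign, cut at about 24% in these data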;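 also: plate controls were DMSO alone for no effect and ferristatin control at 100 nM for full effect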
SKKanGAS inh – S. pyogenes SKKanGAS growth inhibitors in kanamycin, primary screen, streptokinase expression inhibitor project, SKKanGAS strain, BacTiter-Glo luminescence; 6 h; inhibition, % at 7.5 µM; 1.3% of 300,000 active; AID 1662, 2009;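 active = mean replicate score, as percent of positive control median, at least 50; inconclusive = mean below 50 but one replicate at or above 50; inactive = mean and every replicate below 50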;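 also: strain carries kanamycin resistance gene driven by streptokinase promoter and grows in 40 µg/ml kanamycin; loss of luminescence reflects streptokinase promoter inhibition or plain growth inhibition; 0% = median of DMSO wells and 100% = positive control at its reference dose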
Rtt109 HAT inh – inhibitors of C. albicans Rtt109/Vps75 HAT, primary screen, biochemical, ThioGlo CoA-SH fluorescence, plate reader | Histone acetyltransferase RTT109 (Candida albicans (strain SC5314 / ATCC MYA-2876)), … | purified Rtt109/Vps75, 4 h | inhibition, % at 34.9 µM | 0.16% of 330,000 active | AID 540336, 2011;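 active = inhibition of at least 50% in every replicate; inconclusive = best replicate reaches 50% inhibition but some replicates fall short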
caTPT1 confirm – Candida albicans TPT1 inhibitors, confirmation, biochemical, fluorescence polarization, triplicate. shares compounds with TPT1 inhibitor. recombinant caTPT1, RNase T1 coupled. inhibition, % at 5 µM. 74% of 2,400 active;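 active = inhibition above the primary screen limit, the mean inhibition of all tested compounds plus 3 SD, cut at about 25% in these data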
RNase T1 counter – RNase T1 inhibitors, counter-screen for TPT1 inhibitor project, biochemical, fluorescence polarization | inhibition, % at 5 µM | 83% of 2,400 active | shares compounds with TPT1 inhibitor | RNase T1 cleavage, 1536-well;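 active = inhibition above the solvent-only control well mean plus 3 SD, limit set per screening run, cut at about 23% in these data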;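 also: plate controls were DMSO wells with enzyme for no effect and wells without RNase T1 for full effect; inhibitors block cleavage so intact labeled substrate keeps polarization high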
Target sequence (P00651 whole entry, looked up): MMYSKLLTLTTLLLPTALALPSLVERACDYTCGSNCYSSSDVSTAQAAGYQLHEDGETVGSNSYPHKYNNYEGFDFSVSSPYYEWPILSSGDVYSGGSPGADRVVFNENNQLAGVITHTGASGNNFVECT
Numbers without * were called inactive; ? = inconclusive; / = not tested or not shown; + = active, no number.

SMILES | PHOSPHO1 inh | Platelet DG rel | WT yeast gro inh | TPT1 inhibitor | SKKanGAS inh | Rtt109 HAT inh | others
COc1ccc(C(=O)Nc2cc(C(C)=O)c(/C=C/N(C)C)oc2=O)cc1 | 7 | -3 | -4 | 114* | 3 | 2 | caTPT1 confirm=125*;RNase T1 counter=130*
Cc1ccc(-n2c(C)cc(/C=N/NC(=O)CN(c3ccc(C)cc3C)S(C)(=O)=O)c2C)cc1 | 12 | -5 | -7 | 2 | 11 | -13
CCN(CC)c1ccc(/C=N/NC(=O)c2cc(C)nc3ccccc23)cc1 | 24 | -7 | / | 1 | -1 | 2
CC(=O)c1c(N2CCN(c3ccccc3)CC2)nc(=S)n(-c2ccccc2)c1C | 10 | -10 | -2 | 78* | 0 | 42 | caTPT1 confirm=26*;RNase T1 counter=35*
CC(=O)c1ccc(N=Nc2ccc(C)cc2)cc1 | 36 | 3 | 10 | / | 2 | 8
O=C(/C=C\Nc1ccc2c(c1)OCO2)c1ccc(Cl)s1 | 10 | 1 | -16 | 25* | -14 | -3 | caTPT1 confirm=39*;RNase T1 counter=49*
Cc1ccc(N=Cc2nc(/C=C/c3cccc([N+](=O)[O-])c3)oc2O)cc1 | -1 | -3 | -3 | 28* | -9 | -12 | caTPT1 confirm=39*;RNase T1 counter=51*
CCOc1ccccc1N1CCN(C(=O)c2ccc3nc(N)sc3c2)CC1 | / | / | / | / | / | -3
CCN1CCN(Cc2c(O)ccc3c2O/C(=C\C=C\c2ccccc2OC)C3=O)CC1 | -11 | 8 | -3 | 53* | 9 | 0 | caTPT1 confirm=64*;RNase T1 counter=68*
Cc1ccccc1Nc1cccc2nonc12 | 8 | -2 | 11 | 37* | 4 | -54 | caTPT1 confirm=42*;RNase T1 counter=54*
COc1cc(/C=C2\NC(=S)N(C)C2=O)ccc1O | -18 | 9 | 12 | 27* | -2 | 10 | caTPT1 confirm=30*;RNase T1 counter=35*
CC(=Nc1ccc(C)cc1)c1sc2ccccc2c1O | 21 | 20 | 8 | 74* | 15 | -9 | caTPT1 confirm=75*;RNase T1 counter=87*
COc1ccc(-n2c(CCc3ccccc3)nnc2SCC(=O)c2ccccc2)cc1 | -5 | -6 | 11 | -1 | -2 | 7
O=C(Nc1cc2c(oc1=O)CCCC2=O)c1cccc(Cl)c1 | 65* | 3 | 0 | 4 | -6 | 0
COc1cccc(OC)c1C(=O)OCC(=O)NC1CCCCCC1 | / | / | / | / | / | 3
O=c1[nH]c(CSc2nc3ccccc3s2)nc2ccccc12 | 11 | -2 | / | 0 | 9 | 4
Cc1ccc(S(=O)(=O)/N=C2/NC(=O)/C(=C\c3cc(Br)cc(Br)c3O)S2)cc1 | 3 | / | / | / | / | 34
COc1cccc(C2NC(=S)NC3=C2CCc2ccccc23)c1 (centres undefined) | 4 | 11 | 6 | 4 | 9 | -6
COc1ccc(-c2cc3c(=O)n(CC(=O)Nc4ccc(Cl)cc4)nc(C)n3n2)cc1 | 13 | -8 | / | -3 | -1 | 4
COc1cc(/C=C/CNC[C@H]2O[C@@H](n3ccc(=O)[nH]c3=O)[C@H](O)[C@@H]2O)ccc1O | / | / | / | / | / | 2
CCN1C=C(Cc2ccc(OC)cc2)C2=C(C1)C(c1ccc(OC)cc1)C(C#N)=C(N)O2 (centres undefined) | 11 | -8 | -4 | 44* | 7 | -5 | caTPT1 confirm=27*;RNase T1 counter=35*
COc1ccc(C(C#N)=C2C=CC(=NO)C(C)=C2Cl)cc1 | / | / | / | / | / | -22
CC(=O)c1sc2nc(CSc3nnnn3-c3ccccc3)[nH]c(=O)c2c1C | -11 | -1 | -18 | 71* | 16 | -3 | caTPT1 confirm=69*;RNase T1 counter=81*
Cc1nn(CC(=O)c2ccc(Cl)s2)c(C)c1[N+](=O)[O-] | 36 | -6 | 23 | 43* | 6 | -4 | caTPT1 confirm=40*;RNase T1 counter=49*
Cc1ccc(C2C(C#N)=C(N)Oc3c2sc2ccccc32)o1 (centres undefined) | 12 | / | 17 | 65* | / | / | caTPT1 confirm=86*;RNase T1 counter=96*
SMILES | PHOSPHO1 inh | Platelet DG rel | WT yeast gro inh | TPT1 inhibitor | SKKanGAS inh | Rtt109 HAT inh | others
CCCOc1ccc(/C=C2\SC(=S)N(CC3CCCO3)C2=O)cc1 (centres undefined) | -5 | 6 | 17 | 3 | 10 | -2
COc1ccccc1OCC(=O)N(Cc1nc(-c2ccc(Cl)cc2)no1)C(C)C | -18 | 11 | 27 | -1 | -4 | -5
COc1cc(-c2cc(-c3ccc(N)cc3)[nH]c(=O)c2C#N)cc(OC)c1OC | -13 | 0 | / | 103* | 5 | 10 | caTPT1 confirm=103*;RNase T1 counter=105*
COc1cc(/C=C2/C(=O)NN(c3ccccc3)C2=O)cc(Br)c1O | 44 | 11 | / | 54* | 1 | -17 | caTPT1 confirm=84*;RNase T1 counter=103*
CC(C)c1ccc(/C=C2\Oc3c(ccc(O)c3CN3CCN(C)CC3)C2=O)cc1 | -33 | 9 | 10 | 37* | / | / | caTPT1 confirm=40*;RNase T1 counter=51*
COc1ccccc1/C=C/CN1CCC(n2nccc2NC(=O)CCc2ccccc2)CC1 | 43 | -19 | / | 0 | -2 | 25
O=C1CC(c2ccc(O)cc2)Oc2cc(O)cc(O)c21 (centres undefined) | -4 | -1 | -5 | -2 | 0 | -8
Cc1ccc(C)c(S(=O)(=O)NCCC(=O)N2CCCC(C(N)=O)C2)c1 (centres undefined) | / | / | / | / | / | 0
COc1cc2c(C#Cc3cccnc3)c(-c3ccsc3)oc(=O)c2cc1OC | / | / | / | / | / | -5
O=C(CSc1ncnc2scc(-c3ccccc3)c12)Nc1ccc(C(=O)O)cc1 | 42 | -3 | / | 3 | 9 | 15
Cc1cc(=O)oc2cc(OCC(=O)Nc3ccc4[nH]c(=O)[nH]c4c3)ccc12 | / | -9 | / | 2 | -8 | -4
COc1ccc(N=Cc2c(O)ccc3ccccc23)cc1 | 33 | 0 | -3 | 112* | -6 | -9 | caTPT1 confirm=90*;RNase T1 counter=110*
COc1cccc(-c2nc(-c3ccccc3)no2)c1 | -8 | 8 | 15 | 2 | 5 | -8
Cn1cnnc1SCC(=O)N1N=C2/C(=C/c3ccco3)CCCC2C1c1ccco1 (centres undefined) | 80* | 2 | 5 | -1 | -1 | 11
CC(=O)N1CCN(c2ccccc2NC(=O)c2cc3ccccc3o2)CC1 | 38 | 2 | / | 0 | 7 | 31
CSc1ccccc1C(=O)N1CCN(c2cccc(Cl)c2)CC1 | 44 | 1 | 2 | -6 | -6 | 16
COc1cc(OC)c(OC)cc1/C=C1\CC(C)C/C(=C\c2cc(OC)c(OC)cc2OC)C1=O (centres undefined) | 38 | -2 | / | 74* | 56* | -1 | caTPT1 confirm=87*;RNase T1 counter=95*
N#Cc1ccccc1Cn1c(=O)n(CCC(=O)NCc2ccco2)c(=O)c2ccccc21 | -12 | 12 | 5 | + | -1 | -3 | caTPT1 confirm=20;RNase T1 counter=25*
CNc1ccc(Br)cc(C(=O)/C=C/c2cccc(OC)c2)c1=O | 8 | 6 | -11 | 42* | 6 | -18 | caTPT1 confirm=61*;RNase T1 counter=74*
CN1/C(=C/C2CC(=O)N(c3cccc4ccccc34)C2=O)C(C)(C)c2ccccc21 (centres undefined) | 26 | -2 | -1 | 38* | 6 | 3 | caTPT1 confirm=54*;RNase T1 counter=68*

Bioassay records deposited in PubChem BioAssay by several laboratories.
